# Data: the supplement of paper PMC11402862
# How the values were obtained:
# Test in all cases: luciferase reporter transactivation, fold of solvent control; higher = stronger receptor activation
# Conditions in all cases: HEK293T, exposure time: 24 h
# CAR LBD (GAL4 fusion) = test system: CAR LBD (GAL4 fusion)
# How it was run: (§1)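 In 96-well plates, HEK293T cells were transiently transfected with a GAL4 fusion of one human nuclear receptor ligand-binding domain, a GAL4-(UAS)5-TK firefly luciferase reporter and a Renilla luciferase plasmid. After 24 h of exposure to compound at 1 to 500 µM in DMEM with 0.5% DMSO, firefly luciferase was normalised to Renilla luciferase. Transactivation is reported as fold of solvent control, averaged over biological replicates.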
# [1] = test system: LXRalpha LBD (GAL4 fusion)
# How it was run: as §1
# [2] = test system: PPARdelta LBD (GAL4 fusion)
# How it was run: as §1
# PXR LBD (GAL4 fusion) = PXR LBD (GAL4 fusion) (UniProt O75469)
# Sequence of PXR LBD (GAL4 fusion) (O75469 whole entry, looked up, the tested form may be a part): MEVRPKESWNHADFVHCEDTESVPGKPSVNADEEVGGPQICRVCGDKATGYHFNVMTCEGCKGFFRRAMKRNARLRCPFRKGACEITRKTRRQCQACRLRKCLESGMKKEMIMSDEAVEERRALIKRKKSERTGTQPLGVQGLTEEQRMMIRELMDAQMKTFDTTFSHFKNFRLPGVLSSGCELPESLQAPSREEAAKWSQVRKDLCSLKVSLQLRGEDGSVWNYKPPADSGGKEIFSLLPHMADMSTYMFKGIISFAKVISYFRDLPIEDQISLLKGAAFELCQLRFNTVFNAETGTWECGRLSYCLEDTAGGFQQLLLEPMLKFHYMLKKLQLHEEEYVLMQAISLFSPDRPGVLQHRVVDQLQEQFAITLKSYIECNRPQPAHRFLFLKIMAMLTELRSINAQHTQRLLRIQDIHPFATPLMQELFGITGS
# How it was run: as §1
# RARalpha (GAL4 fusion) = test system: RARalpha (GAL4 fusion)
# How it was run: as §1
smiles,measurement,setting,value
O=C(O)C(F)(F)C(F)(F)F [perfluoropropanoic acid],luciferase reporter transactivation,CAR LBD (GAL4 fusion); concentration: 1 µM,0.94
same,luciferase reporter transactivation,CAR LBD (GAL4 fusion); concentration: 5 µM,0.855
same,luciferase reporter transactivation,CAR LBD (GAL4 fusion); concentration: 10 µM,0.923
same,luciferase reporter transactivation,CAR LBD (GAL4 fusion); concentration: 25 µM,0.983
same,luciferase reporter transactivation,CAR LBD (GAL4 fusion); concentration: 50 µM,1.12
same,luciferase reporter transactivation,CAR LBD (GAL4 fusion); concentration: 100 µM,1.11
same,luciferase reporter transactivation,CAR LBD (GAL4 fusion); concentration: 250 µM,1.15
same,luciferase reporter transactivation,CAR LBD (GAL4 fusion); concentration: 500 µM,1.31
same,luciferase reporter transactivation,[1]; concentration: 1 µM,0.9
same,luciferase reporter transactivation,[1]; concentration: 5 µM,0.907
same,luciferase reporter transactivation,[1]; concentration: 10 µM,0.949
same,luciferase reporter transactivation,[1]; concentration: 25 µM,0.933
same,luciferase reporter transactivation,[1]; concentration: 50 µM,1
same,luciferase reporter transactivation,[1]; concentration: 100 µM,0.953
same,luciferase reporter transactivation,[1]; concentration: 250 µM,0.94
same,luciferase reporter transactivation,[1]; concentration: 500 µM,0.97
same,luciferase reporter transactivation,[2]; concentration: 1 µM,0.959
same,luciferase reporter transactivation,[2]; concentration: 5 µM,1.14
same,luciferase reporter transactivation,[2]; concentration: 10 µM,1.27
same,luciferase reporter transactivation,[2]; concentration: 25 µM,1.2
same,luciferase reporter transactivation,[2]; concentration: 50 µM,1.26
same,luciferase reporter transactivation,[2]; concentration: 100 µM,1.21
same,luciferase reporter transactivation,[2]; concentration: 250 µM,1.22
same,luciferase reporter transactivation,[2]; concentration: 500 µM,1.31
same,luciferase reporter transactivation,PXR LBD (GAL4 fusion); concentration: 1 µM,0.362
same,luciferase reporter transactivation,PXR LBD (GAL4 fusion); concentration: 5 µM,0.532
same,luciferase reporter transactivation,PXR LBD (GAL4 fusion); concentration: 10 µM,0.495
same,luciferase reporter transactivation,PXR LBD (GAL4 fusion); concentration: 25 µM,0.632
same,luciferase reporter transactivation,PXR LBD (GAL4 fusion); concentration: 50 µM,0.626
same,luciferase reporter transactivation,PXR LBD (GAL4 fusion); concentration: 100 µM,0.695
same,luciferase reporter transactivation,PXR LBD (GAL4 fusion); concentration: 250 µM,0.601
same,luciferase reporter transactivation,PXR LBD (GAL4 fusion); concentration: 500 µM,0.727
same,luciferase reporter transactivation,RARalpha (GAL4 fusion); concentration: 1 µM,0.332
same,luciferase reporter transactivation,RARalpha (GAL4 fusion); concentration: 5 µM,0.321
same,luciferase reporter transactivation,RARalpha (GAL4 fusion); concentration: 10 µM,0.367
same,luciferase reporter transactivation,RARalpha (GAL4 fusion); concentration: 25 µM,0.387
same,luciferase reporter transactivation,RARalpha (GAL4 fusion); concentration: 50 µM,0.632
same,luciferase reporter transactivation,RARalpha (GAL4 fusion); concentration: 100 µM,0.652
same,luciferase reporter transactivation,RARalpha (GAL4 fusion); concentration: 250 µM,0.977
same,luciferase reporter transactivation,RARalpha (GAL4 fusion); concentration: 500 µM,0.946
NS(=O)(=O)C(F)(F)C(F)(F)C(F)(F)C(F)(F)C(F)(F)C(F)(F)C(F)(F)C(F)(F)F [perfluorooctane sulfonamide],luciferase reporter transactivation,CAR LBD (GAL4 fusion); concentration: 1 µM,1.08
same,luciferase reporter transactivation,CAR LBD (GAL4 fusion); concentration: 2.5 µM,1.29
same,luciferase reporter transactivation,CAR LBD (GAL4 fusion); concentration: 5 µM,1.18
same,luciferase reporter transactivation,CAR LBD (GAL4 fusion); concentration: 10 µM,1.06
same,luciferase reporter transactivation,CAR LBD (GAL4 fusion); concentration: 100 µM,0.995
same,luciferase reporter transactivation,[1]; concentration: 1 µM,1.05
same,luciferase reporter transactivation,[1]; concentration: 2.5 µM,0.997
same,luciferase reporter transactivation,[1]; concentration: 5 µM,1.08
same,luciferase reporter transactivation,[1]; concentration: 10 µM,1.03
same,luciferase reporter transactivation,[1]; concentration: 100 µM,1.09
same,luciferase reporter transactivation,[2]; concentration: 1 µM,1.15
same,luciferase reporter transactivation,[2]; concentration: 2.5 µM,1.03
same,luciferase reporter transactivation,[2]; concentration: 5 µM,0.974
same,luciferase reporter transactivation,[2]; concentration: 10 µM,0.826
same,luciferase reporter transactivation,[2]; concentration: 100 µM,0.935
same,luciferase reporter transactivation,PXR LBD (GAL4 fusion); concentration: 1 µM,0.779
same,luciferase reporter transactivation,PXR LBD (GAL4 fusion); concentration: 2.5 µM,0.819
same,luciferase reporter transactivation,PXR LBD (GAL4 fusion); concentration: 5 µM,0.699
same,luciferase reporter transactivation,PXR LBD (GAL4 fusion); concentration: 10 µM,0.703
same,luciferase reporter transactivation,PXR LBD (GAL4 fusion); concentration: 100 µM,0.74
same,luciferase reporter transactivation,RARalpha (GAL4 fusion); concentration: 1 µM,1.02
same,luciferase reporter transactivation,RARalpha (GAL4 fusion); concentration: 2.5 µM,0.969
same,luciferase reporter transactivation,RARalpha (GAL4 fusion); concentration: 5 µM,1.32
same,luciferase reporter transactivation,RARalpha (GAL4 fusion); concentration: 10 µM,1.47
same,luciferase reporter transactivation,RARalpha (GAL4 fusion); concentration: 100 µM,1.71
